A short description of test [1]: qHTS assay to identify small molecule agonists of the hypoxia (HIF-1) signaling pathway - cell viability counter screen (AID 1224844; calls by dose curve; further: nearly all actives have a fitted effect of over 50% in size). An outline of the steps: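 ME-180 HRE-bla cells, 2,000/well, 0.5% dialyzed FBS; 5 hr settle, 17 hr compound at 37C/5% CO2; CCF4-AM reporter read first, then CellTiter-Glo luminescence after 30 min RT.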
Test [2] in a line: qHTS assay to identify small molecule agonists of H2AX (AID 1224845; active means well fitted activation curve with a large enough effect in the signal ratio in the repeat runs, not every such curve was filed as active; the % refers to the signal ratio). An outline of the steps: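 Wild-type CHO-K1 cells plated overnight, then exposed 3 hr at 37C to compounds at 15 concentrations (0.76% DMSO). Lysed, then HTRF anti-pH2AX(S139)-cryptate/anti-H2AX-d2 detection after 24 hr at room temperature; emissions 665 and 620 nm.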
For orientation: Quantitative high-throughput screening tests each substance at several concentrations.

Test [3] can be described thus: qHTS assay to identify small molecule agonists of the hypoxia (HIF-1) signaling pathway (AID 1224846; active means well fitted activation curve with a large enough effect in the signal ratio in the repeat runs, not every such curve was filed as active; the % refers to the signal ratio). In outline:
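Cell line: CellSensor HRE-bla ME-180; 2,000 cells/well; 0.5% dialyzed FBS; 5 h preincubation; DMSO compound pin transfer; 17 h, 37C, 5% CO2; CCF4-AM added; bla FRET signal scored for activation.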

A short description of test [4]: qHTS assay to identify small molecule agonists of H2AX - cell viability counter screen (AID 1224847; calls by dose curve; further: nearly all actives have a fitted effect of over 30% in size; further: potency means the concentration at half of the fitted maximal effect). An outline of the steps:
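Viability of CHO-K1 (wild type) cells after 3 hr compound exposure was measured by CellTiter-Glo luminescence.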

Test [5] in a line: qHTS assay to identify small molecule antagonists of the estrogen related receptor (ERR) signaling pathway from Tox21 library (AID 1224848). Further: nearly all actives have a fitted effect of over 50% in size. Further: potency means the concentration at half of the fitted maximal effect. In outline: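 Screening used an ERR reporter line supplied by NTP, exposed for 18 h at 37 C to library compounds delivered in DMSO. Signal was luciferase luminescence developed with ONE-Glo at room temperature for 30 min.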
Test [6] is described as follows: qHTS assay to identify small molecule agonists of the estrogen related receptor (ERR) signaling pathway from Tox21 library (AID 1224849; calls by dose curve; further: nearly all actives have a fitted effect of over 15% in size). The note with it: ERR reporter cell line, ONE-Glo luciferase, 18 h; at 92.4 µM (top of the series) unless noted. An outline of the steps: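 ERR cells, 6 h pre-incubation 37 C/5% CO2; cpd in DMSO pinned; 18 h 37 C; ONE-Glo added, 30 min RT; luminescence read. Agonist mode, qHTS.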

A short description of test [7]: qHTS RealTime-Glo MT Cell Viability Assay in HepG2 cells - 24 hour (AID 1224867). Further: nearly all actives have a fitted effect of over 50% in size. In outline: (§1)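 HepG2 suspension premixed with RealTime-Glo reagents is plated at 600 cells per well and left 5 h at 37 C/5% CO2. Compounds in DMSO then go in, and bioluminescence reflecting viable cell number is recorded over 40 h.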
Test [8] is described as follows: qHTS RealTime-Glo MT Cell Viability Assay in HEK293 cells - 32 hour (AID 1224868). Further: nearly all actives have a fitted effect of over 50% in size. Further: potency means the concentration at half of the fitted maximal effect. An outline of the steps: (§2)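 Reads taken at 0, 8, 16, 24, 32 and 40 h from the same wells. HEK293 cells (600/well) carried RealTime-Glo reagents from seeding, with compound added after a 5 h settle at 37 C.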
A short description of test [9]: A CellTox Green Cytotoxicity Assay to monitor cytotoxicity in HEK293 cells - 0 hour (AID 1224869). Further: nearly all actives have a fitted effect of over 50% in size. An outline of the steps:
(§3)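 Nonlytic real-time cytotoxicity: HEK293 + CellTox Green reagent plated, 5 h preincubation, pintool compound addition (23 nL in DMSO), 37 C for 40 h, fluorescence measured at successive time points.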

Test [10] in a line: qHTS RealTime-Glo MT Cell Viability Assay in HepG2 cells - 40 hour (AID 1224870). Further: nearly all actives have a fitted effect of over 50% in size. An outline of the steps:
(§4)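 HepG2 cells mixed with RealTime-Glo MT reagents (NanoLuc plus cell-permeant prosubstrate) were seeded at 600 cells/well, incubated 5 h at 37 C/5% CO2, then pinned with compounds in DMSO; nonlytic luminescence tracked viability during 40 h treatment.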

A short description of test [11]: A CellTox Green Cytotoxicity Assay to monitor cytotoxicity in HEK293 cells - 40 hour (AID 1224871). Further: nearly all actives have a fitted effect of over 45% in size. Further: potency means the concentration at half of the fitted maximal effect. An outline of the steps: as §3
A short description of test [12]: qHTS RealTime-Glo MT Cell Viability Assay in HEK293 cells - 16 hour (AID 1224872). Further: nearly all actives have a fitted effect of over 50% in size. Further: potency means the concentration at half of the fitted maximal effect. An outline of the steps: as §2
Test [13] in a line: qHTS RealTime-Glo MT Cell Viability Assay in HepG2 cells - 8 hour (AID 1224873). Further: nearly all actives have a fitted effect of over 55% in size. An outline of the steps: as §4
The nature of test [14]: A CellTox Green Cytotoxicity Assay to monitor cytotoxicity in HEK293 cells - 24 hour (AID 1224875). Further: nearly all actives have a fitted effect of over 45% in size. Further: potency means the concentration at half of the fitted maximal effect. In outline: as §3
Test [15] can be described thus: A CellTox Green Cytotoxicity Assay to monitor cytotoxicity in HepG2 cells - 16 hour (AID 1224876). Further: nearly all actives have a fitted effect of over 45% in size. An outline of the steps: (§5)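 Read-out is fluorescence of a cyanine dye excluded from live cells that stains DNA of dead HepG2 cells, with signal proportional to cytotoxicity. Plates were read at 0, 8, 16, 24, 32 and 40 h after compound addition.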
Test [16] is described as follows: qHTS RealTime-Glo MT Cell Viability Assay in HepG2 cells - 32 hour (AID 1224877). Further: nearly all actives have a fitted effect of over 55% in size. In outline:
as §1

Test [17] in a line: A CellTox Green Cytotoxicity Assay to monitor cytotoxicity in HepG2 cells - 24 hour (AID 1224878). Further: nearly all actives have a fitted effect of over 45% in size. In outline: as §5
Test [18] is described as follows: A CellTox Green Cytotoxicity Assay to monitor cytotoxicity in HepG2 cells - 40 hour (AID 1224879). Further: nearly all actives have a fitted effect of over 40% in size. In outline:
as §5

Test [19] has as its target Thyrotropin receptor (Homo sapiens) (UniProt P16473). Kind of test: qHTS assay to identify small molecule agonists of the thyroid stimulating hormone receptor (TSHR) signaling pathway (AID 1224843; calls by dose curve; further: nearly all actives have a fitted effect of over 45% in size). In outline: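 Cell line HEK293 with TSHR; density 800/well. Exposure 30 min RT. Readout HTRF cAMP (cAMP-d2/anti-cAMP-cryptate), 1 h RT before reading.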
The nature of test [20]: qHTS RealTime-Glo MT Cell Viability Assay in HEK293 cells - 40 hour (AID 1224874). Further: nearly all actives have a fitted effect of over 50% in size. Further: potency means the concentration at half of the fitted maximal effect. The note with it: RealTime-Glo luminescence; max response: stronger effect = lower value. An outline of the steps:
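Cells were seeded together with NanoLuc luciferase and a prosubstrate that viable cells reduce to a luciferase substrate. After a 5 h incubation at 37 C/5% CO2, compounds were added and luminescence was measured repeatedly during 40 h of treatment.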

SMILES strings stand for the structures. Results filed as inconclusive are left out. A structure can be active in one record and inactive in another. The source made the active and inactive calls. Unless noted, the call rests on the fitted dose curve; in most records, active means well fitted curve in the direction sought with a large enough effect in the repeat runs; inconclusive means weak or mixed curves; inactive means no such curve, though single readings can be large; an effect the other way counts as inactive or inconclusive.
On the % scale 0 is the no-effect control and ±100 the full control effect.

Thyrotropin receptor (Homo sapiens), sequence (P16473 whole entry, looked up): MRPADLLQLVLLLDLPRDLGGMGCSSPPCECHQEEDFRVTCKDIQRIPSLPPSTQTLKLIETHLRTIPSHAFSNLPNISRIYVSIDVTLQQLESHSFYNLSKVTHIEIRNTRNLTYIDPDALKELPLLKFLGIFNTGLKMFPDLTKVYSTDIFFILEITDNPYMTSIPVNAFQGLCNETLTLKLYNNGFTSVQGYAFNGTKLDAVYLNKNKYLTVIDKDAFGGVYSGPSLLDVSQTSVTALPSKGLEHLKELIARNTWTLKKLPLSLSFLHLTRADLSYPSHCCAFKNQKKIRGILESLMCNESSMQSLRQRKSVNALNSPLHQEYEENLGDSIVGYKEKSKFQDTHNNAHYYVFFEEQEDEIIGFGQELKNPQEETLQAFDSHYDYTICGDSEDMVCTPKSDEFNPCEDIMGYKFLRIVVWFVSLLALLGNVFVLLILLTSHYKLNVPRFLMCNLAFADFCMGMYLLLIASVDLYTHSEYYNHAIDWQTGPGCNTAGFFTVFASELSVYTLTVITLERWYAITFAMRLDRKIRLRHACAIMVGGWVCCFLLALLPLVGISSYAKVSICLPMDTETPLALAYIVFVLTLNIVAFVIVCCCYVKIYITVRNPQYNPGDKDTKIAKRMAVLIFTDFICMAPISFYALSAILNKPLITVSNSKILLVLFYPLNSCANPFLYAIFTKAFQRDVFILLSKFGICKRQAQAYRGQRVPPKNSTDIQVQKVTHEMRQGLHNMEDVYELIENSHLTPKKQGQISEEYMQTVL

Turning to `CC[C@@H](CO)NC(=O)[C@@H]1C=C2c3cccc4c3c(cn4C)C[C@H]2N(C)C1`, the Potency result in test [1], in [4], in test [5], in [7], in test [8] and in test [10] was “inactive” in each case. Moreover, the Potency result in test [11], in test [12], in [14], in [15], in test [16] and in test [17] was “inactive” each time. The Potency result in test [18] was “inactive”. For the same molecule, the call in test [2], in test [3], in test [9] and in test [13] was inactive. In addition, the activity change, positive = activation in [6] was 0.637% [at 42.5 µM] (inactive).
Regarding `ClCOCCl`, the Potency result in test [19], in [4], in test [7], in [8], in test [10] and in [11] was “inactive” in each case. For the same molecule, the Potency result in test [12], in [14], in [15], in [16], in test [17] and in test [18] was “inactive” each time. In addition, the molecule was classed as inactive in test [2], in [9] and in test [13]. Moreover, the max response in test [20] was 12.2% (inactive).
Regarding `CNC(=O)NC(O)C(Cl)(Cl)Cl` (centres undefined), the Potency result in [19], in [4], in test [7], in [10], in [11] and in [14] was “inactive” in each case. Moreover, the Potency entry in test [15], in test [16], in test [17] and in test [18] was “inactive” each time. Also, the call in test [2], in test [9] and in [13] was inactive. The max response in test [20] was 9.22% (inactive).
Take `NCCOS(=O)(=O)O`: the Potency entry in test [19], in test [4], in [7], in test [8], in test [10] and in [11] was “inactive” in each case. For the same molecule, the Potency entry in [14], in [15], in test [16] and in test [17] was “inactive” in each case. Besides, the result in test [2], in test [3], in test [9] and in test [13] was inactive. Also, the max response in test [20] was 1.3% (inactive).
For `Clc1ccc(C(Cl)(Cl)Cl)cn1`, the Potency result in [19], in test [4], in test [7], in [8], in test [10] and in test [12] was “inactive” each time. The Potency result in [15], in [16] and in [17] was “inactive” in each case. Further, the outcome in test [2], in test [3], in [9] and in test [13] was inactive. Further, the Potency in test [11] and in test [14] was 34.7 µM (active) throughout.
On to `O=S1(=O)OCCO1`, for which the Potency result in test [19], in test [4], in test [5], in test [7], in [8] and in test [10] was “inactive” in each case. Moreover, the Potency entry in test [11], in test [12], in test [14], in test [15], in test [16] and in test [17] was “inactive” in each case. For the same molecule, the Potency result in [18] is “inactive”. The call in test [2], in [3], in test [9] and in [13] was inactive. Also, the activity change, positive = activation in [6] was 5.54% (inactive).
In the case of `CN(C)CCc1c[nH]c2cccc(OP(=O)(O)O)c12`, the molecule was called inactive in test [2], in test [9] and in test [13]. Also, the Potency entry in test [4], in [7], in test [10], in test [11], in test [12] and in test [14] was “inactive” each time. Further, the Potency result in test [15], in [16] and in [17] was “inactive” in each case. Further, the max response in [20] is -0.389% (inactive).
As to `COc1ccc2c(C(=O)c3ccc(Cl)cc3)c(C)n(CC(=O)O)c2c1`, the Potency entry in test [1], in [4], in [7], in [8], in test [10] and in test [11] was “inactive” each time. Besides, the Potency entry in test [14], in test [15], in [16], in test [17] and in test [18] was “inactive” each time. For the same molecule, the molecule was classed as inactive in test [2], in [3], in test [9] and in test [13]. Besides, the max response in [20] is 3.79% (inactive).
`C=CC(=O)OCCN(C)C`: the result in test [2], in test [3], in [9] and in test [13] was inactive. Also, the Potency entry in test [4], in [5], in [7], in test [10], in test [11] and in test [12] was “inactive” in each case. Moreover, the Potency result in [14], in test [15], in [16] and in test [17] was “inactive” each time. In addition, in test [6], the activity change, positive = activation is 3.26% (inactive). Besides, the max response in [20] was 14.5% (inactive).
With `CCCCCCCCSC(=O)Oc1cc(Cl)nnc1-c1ccccc1`, the Potency entry in test [1], in test [7], in [8], in [10], in test [11] and in [12] was “inactive” each time. Moreover, the Potency result in test [14], in test [15], in test [16] and in [17] was “inactive” in each case. The outcome in test [3], in [9] and in test [13] was inactive. Moreover, the max response in [20] was 6.25% (inactive).
Regarding `BrCC1CO1` (centres undefined), the Potency entry in [1], in [4], in test [7], in test [8], in test [10] and in test [11] was “inactive” each time. The Potency result in test [12], in test [14], in test [15], in test [16], in test [17] and in test [18] was “inactive” each time. In addition, the molecule was classed as inactive in test [2], in test [3], in test [9] and in test [13]. In addition, the max response in test [20] was 5.87% (inactive).
For `C[C@H](CN1CCOCC1)C(C(=O)N1CCCC1)(c1ccccc1)c1ccccc1`, the Potency entry in [1], in [4], in [7], in [10], in test [11] and in test [14] was “inactive” in each case. Besides, the Potency entry in [15], in test [16], in test [17] and in test [18] was “inactive” in each case. In addition, the outcome in test [2], in test [9] and in test [13] was inactive. The Potency in test [5] is 66.3 µM (active). In addition, the activity change, positive = activation in test [6] is -33.1% (inactive).
As to `C[C@H]1CCCC(=O)CCC/C=C/c2cc(O)cc(O)c2C(=O)O1`, the molecule was called inactive in test [2], in test [9] and in test [13]. The Potency was 86.5 µM (active) and inactive in test [4]; 21.1 µM (active) in [8]; 37.5 µM (active) in test [12]; 21.1 µM (active) in [20]. The Potency entry in test [7], in test [10], in [11], in test [14], in test [15] and in [16] was “inactive” in each case. Also, the Potency result in test [17] was “inactive”.
As to `COc1ccc(CN2CCNCC2)c(OC)c1OC`, the Potency result in [1], in test [4], in [5], in test [7], in test [8] and in [10] was “inactive” in each case. In addition, the Potency entry in [11], in test [12], in [14], in test [15], in [16] and in test [17] was “inactive” throughout. Moreover, in test [18], the Potency entry is “inactive”. Further, the outcome in test [2], in test [9] and in test [13] was inactive. The activity change, positive = activation in test [6] is -10% [at 42.5 µM] (inactive). Moreover, the max response in test [20] is 5.58% (inactive).

For the origin of these results see PubChem BioAssay (Tox21).
